About 7,900 targets were measured; listed, in parts, are those with a hit and a random draw of the rest. About 0.6% of all pairs of compound and target were hits.
Key:
Assay in all cases: log2 fold change, soluble protein after heating vs DMSO (PISA); higher = thermal stabilisation; K562 cells, 10 uM, 30 min; active = over 0.2 and 3.5 SD of the protein, either way, in both replicates (recomputed)
ZEB2 = ZEB2 (UniProt O60315)
Procedure, shortened: (§1)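 K562 cells at 2×10^6 cells/mL were treated for 30 min with 10 μM compound, and aliquots were heated for 3 min over 48°C-58°C before pooling. Extraction used PBS with 0.5% NP-40 at 4°C, and soluble protein was the supernatant after 21,000xg for 90 min, measured by TMTpro 16plex LC-MS/MS with channel sums equalised. Thermal stability values, relative to control samples and from duplicates, are log2 fold changes.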

ZER1 = ZER1 (UniProt Q7Z7L7)
Procedure, shortened: as §1

ZFAND5 = ZFAND5 (UniProt O76080)
ZFAND5, sequence (O76080 whole entry, looked up): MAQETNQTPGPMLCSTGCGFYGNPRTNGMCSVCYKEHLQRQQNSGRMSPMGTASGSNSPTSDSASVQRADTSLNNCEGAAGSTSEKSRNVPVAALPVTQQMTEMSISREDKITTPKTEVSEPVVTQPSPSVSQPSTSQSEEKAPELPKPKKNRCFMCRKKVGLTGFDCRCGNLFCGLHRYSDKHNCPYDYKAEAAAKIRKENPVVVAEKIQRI
Procedure, shortened: as §1

ZFAND6 = ZFAND6 (UniProt Q6FIF0)
Procedure, shortened: as §1

ZFP91 = ZFP91 (UniProt Q96JP5)
ZFP91, sequence (Q96JP5 whole entry, looked up): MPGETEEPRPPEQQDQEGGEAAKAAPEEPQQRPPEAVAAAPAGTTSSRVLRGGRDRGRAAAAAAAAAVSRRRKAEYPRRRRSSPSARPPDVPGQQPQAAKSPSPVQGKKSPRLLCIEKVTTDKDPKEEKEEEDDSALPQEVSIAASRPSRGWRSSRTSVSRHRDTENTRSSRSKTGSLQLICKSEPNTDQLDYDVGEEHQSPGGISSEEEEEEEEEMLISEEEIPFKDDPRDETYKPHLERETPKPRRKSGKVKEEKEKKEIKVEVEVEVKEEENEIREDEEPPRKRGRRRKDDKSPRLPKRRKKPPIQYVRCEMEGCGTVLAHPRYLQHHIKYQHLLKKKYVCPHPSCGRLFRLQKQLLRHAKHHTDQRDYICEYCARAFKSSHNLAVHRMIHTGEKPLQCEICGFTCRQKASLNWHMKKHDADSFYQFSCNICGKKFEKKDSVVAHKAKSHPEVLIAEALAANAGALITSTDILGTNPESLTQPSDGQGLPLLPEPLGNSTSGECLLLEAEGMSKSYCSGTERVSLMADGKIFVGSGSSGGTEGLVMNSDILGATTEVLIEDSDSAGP
Procedure, shortened: as §1

ZFPL1 = ZFPL1 (UniProt O95159)
ZFPL1, sequence (O95159 whole entry, looked up): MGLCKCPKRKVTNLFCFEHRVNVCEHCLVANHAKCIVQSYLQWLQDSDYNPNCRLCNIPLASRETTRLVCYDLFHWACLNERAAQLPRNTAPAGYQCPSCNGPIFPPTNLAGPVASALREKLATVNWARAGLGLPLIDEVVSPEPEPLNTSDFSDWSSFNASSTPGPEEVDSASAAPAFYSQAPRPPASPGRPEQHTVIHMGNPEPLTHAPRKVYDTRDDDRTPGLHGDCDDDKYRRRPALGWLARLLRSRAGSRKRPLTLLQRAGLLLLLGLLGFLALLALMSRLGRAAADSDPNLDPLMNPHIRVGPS
Procedure, shortened: as §1

ZMAT2 = ZMAT2 (UniProt Q96NC0)
ZMAT2, sequence (Q96NC0 whole entry, looked up): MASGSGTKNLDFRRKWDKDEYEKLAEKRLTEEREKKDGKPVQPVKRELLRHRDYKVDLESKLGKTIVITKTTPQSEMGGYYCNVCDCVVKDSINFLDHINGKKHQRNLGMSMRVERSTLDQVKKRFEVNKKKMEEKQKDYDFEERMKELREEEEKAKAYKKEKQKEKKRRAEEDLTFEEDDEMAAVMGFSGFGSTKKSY
Procedure, shortened: as §1

ZMYM1 = ZMYM1 (UniProt Q5SVZ6)
Procedure, shortened: as §1

ZMYM3 = ZMYM3 (UniProt Q14202)
Procedure, shortened: as §1

ZNF143 = ZNF143 (UniProt P52747)
Procedure, shortened: as §1

ZNF217 = ZNF217 (UniProt O75362)
ZNF217, sequence (O75362 whole entry, looked up): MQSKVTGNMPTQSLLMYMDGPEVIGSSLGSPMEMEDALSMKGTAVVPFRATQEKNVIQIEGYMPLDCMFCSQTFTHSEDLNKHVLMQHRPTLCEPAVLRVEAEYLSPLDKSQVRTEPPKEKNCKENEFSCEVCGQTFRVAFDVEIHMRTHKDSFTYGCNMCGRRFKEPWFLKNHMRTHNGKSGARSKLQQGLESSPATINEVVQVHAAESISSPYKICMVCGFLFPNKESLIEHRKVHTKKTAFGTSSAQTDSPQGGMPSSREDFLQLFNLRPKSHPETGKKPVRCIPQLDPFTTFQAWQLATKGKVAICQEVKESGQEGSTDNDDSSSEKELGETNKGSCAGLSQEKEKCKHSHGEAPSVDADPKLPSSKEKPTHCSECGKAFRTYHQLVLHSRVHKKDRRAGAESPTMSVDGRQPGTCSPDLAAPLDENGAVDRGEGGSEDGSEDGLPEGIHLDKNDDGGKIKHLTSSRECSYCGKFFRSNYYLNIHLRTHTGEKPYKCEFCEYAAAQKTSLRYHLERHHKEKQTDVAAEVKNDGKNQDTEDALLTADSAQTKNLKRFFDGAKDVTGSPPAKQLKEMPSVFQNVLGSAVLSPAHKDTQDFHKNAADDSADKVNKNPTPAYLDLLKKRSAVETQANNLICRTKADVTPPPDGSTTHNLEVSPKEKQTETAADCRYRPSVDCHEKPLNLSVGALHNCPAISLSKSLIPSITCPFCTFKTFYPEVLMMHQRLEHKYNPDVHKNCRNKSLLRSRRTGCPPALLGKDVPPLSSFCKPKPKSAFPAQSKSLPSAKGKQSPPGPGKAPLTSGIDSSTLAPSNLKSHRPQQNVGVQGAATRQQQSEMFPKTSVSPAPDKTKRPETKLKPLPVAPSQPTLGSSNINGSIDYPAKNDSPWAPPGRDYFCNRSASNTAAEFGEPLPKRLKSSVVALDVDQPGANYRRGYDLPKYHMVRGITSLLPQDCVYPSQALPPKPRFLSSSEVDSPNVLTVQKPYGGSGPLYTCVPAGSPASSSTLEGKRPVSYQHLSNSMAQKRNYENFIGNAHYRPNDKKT
Procedure, shortened: as §1

ZNF239 = ZNF239 (UniProt Q16600)
Procedure, shortened: as §1

ZNF277 = ZNF277 (UniProt Q9NRM2)
ZNF277, sequence (Q9NRM2 whole entry, looked up): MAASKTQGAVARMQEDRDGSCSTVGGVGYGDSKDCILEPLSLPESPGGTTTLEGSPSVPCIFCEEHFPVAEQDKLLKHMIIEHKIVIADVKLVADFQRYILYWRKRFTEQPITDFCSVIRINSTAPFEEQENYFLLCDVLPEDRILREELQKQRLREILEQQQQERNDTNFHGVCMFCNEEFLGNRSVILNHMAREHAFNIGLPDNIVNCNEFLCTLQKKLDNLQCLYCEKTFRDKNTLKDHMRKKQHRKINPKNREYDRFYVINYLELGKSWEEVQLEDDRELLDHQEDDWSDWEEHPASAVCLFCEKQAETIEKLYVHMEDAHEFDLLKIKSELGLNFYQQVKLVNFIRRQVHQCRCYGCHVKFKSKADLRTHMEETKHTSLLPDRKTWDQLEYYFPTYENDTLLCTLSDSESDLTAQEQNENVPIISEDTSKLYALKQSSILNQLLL
Procedure, shortened: as §1

ZNF579 = ZNF579 (UniProt Q8NAF0)
ZNF579, sequence (Q8NAF0 whole entry, looked up): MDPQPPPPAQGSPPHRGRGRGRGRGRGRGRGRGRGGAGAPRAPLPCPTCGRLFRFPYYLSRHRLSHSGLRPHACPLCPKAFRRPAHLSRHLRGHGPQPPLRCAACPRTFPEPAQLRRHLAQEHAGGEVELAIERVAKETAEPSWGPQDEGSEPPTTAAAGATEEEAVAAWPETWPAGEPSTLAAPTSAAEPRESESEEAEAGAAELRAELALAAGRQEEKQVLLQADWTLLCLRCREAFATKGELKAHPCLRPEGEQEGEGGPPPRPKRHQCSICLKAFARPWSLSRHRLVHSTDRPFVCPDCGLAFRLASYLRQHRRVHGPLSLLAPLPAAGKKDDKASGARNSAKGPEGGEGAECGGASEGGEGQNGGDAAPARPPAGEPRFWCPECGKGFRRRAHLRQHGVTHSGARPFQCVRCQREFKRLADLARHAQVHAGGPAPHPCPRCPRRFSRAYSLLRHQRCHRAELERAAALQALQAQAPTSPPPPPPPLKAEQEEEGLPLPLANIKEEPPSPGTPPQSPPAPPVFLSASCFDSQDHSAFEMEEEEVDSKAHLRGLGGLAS
Procedure, shortened: as §1

ZNF580 = ZNF580 (UniProt Q9UK33)
ZNF580, sequence (Q9UK33 whole entry, looked up): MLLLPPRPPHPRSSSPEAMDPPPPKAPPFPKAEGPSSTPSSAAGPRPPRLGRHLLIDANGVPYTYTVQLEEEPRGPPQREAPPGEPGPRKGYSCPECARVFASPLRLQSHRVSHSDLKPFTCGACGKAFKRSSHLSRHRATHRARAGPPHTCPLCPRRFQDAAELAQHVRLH
Procedure, shortened: as §1

ZNF609 = ZNF609 (UniProt O15014)
Procedure, shortened: as §1

ZNF622 = ZNF622 (UniProt Q969S3)
Procedure, shortened: as §1

ZRANB2 = ZRANB2 (UniProt O95218)
Procedure, shortened: as §1

ZNF511 isoform 1 = ZNF511 isoform 1 (UniProt Q8NB15)
ZNF511 isoform 1, sequence (Q8NB15 whole entry, looked up, canonical isoform): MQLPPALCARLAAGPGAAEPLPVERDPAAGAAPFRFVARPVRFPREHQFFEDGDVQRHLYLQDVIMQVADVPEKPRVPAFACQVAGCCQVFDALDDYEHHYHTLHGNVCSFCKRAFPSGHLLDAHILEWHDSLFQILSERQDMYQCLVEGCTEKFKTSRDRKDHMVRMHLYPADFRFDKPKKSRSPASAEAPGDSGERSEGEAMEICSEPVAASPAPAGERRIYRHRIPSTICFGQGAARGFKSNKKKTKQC
Procedure, shortened: as §1

ZNF512 = ZNF512 (UniProt Q96ME7)
Procedure, shortened: as §1

Measured: log2 fold change

ZEB2, sequence (O60315 whole entry, looked up): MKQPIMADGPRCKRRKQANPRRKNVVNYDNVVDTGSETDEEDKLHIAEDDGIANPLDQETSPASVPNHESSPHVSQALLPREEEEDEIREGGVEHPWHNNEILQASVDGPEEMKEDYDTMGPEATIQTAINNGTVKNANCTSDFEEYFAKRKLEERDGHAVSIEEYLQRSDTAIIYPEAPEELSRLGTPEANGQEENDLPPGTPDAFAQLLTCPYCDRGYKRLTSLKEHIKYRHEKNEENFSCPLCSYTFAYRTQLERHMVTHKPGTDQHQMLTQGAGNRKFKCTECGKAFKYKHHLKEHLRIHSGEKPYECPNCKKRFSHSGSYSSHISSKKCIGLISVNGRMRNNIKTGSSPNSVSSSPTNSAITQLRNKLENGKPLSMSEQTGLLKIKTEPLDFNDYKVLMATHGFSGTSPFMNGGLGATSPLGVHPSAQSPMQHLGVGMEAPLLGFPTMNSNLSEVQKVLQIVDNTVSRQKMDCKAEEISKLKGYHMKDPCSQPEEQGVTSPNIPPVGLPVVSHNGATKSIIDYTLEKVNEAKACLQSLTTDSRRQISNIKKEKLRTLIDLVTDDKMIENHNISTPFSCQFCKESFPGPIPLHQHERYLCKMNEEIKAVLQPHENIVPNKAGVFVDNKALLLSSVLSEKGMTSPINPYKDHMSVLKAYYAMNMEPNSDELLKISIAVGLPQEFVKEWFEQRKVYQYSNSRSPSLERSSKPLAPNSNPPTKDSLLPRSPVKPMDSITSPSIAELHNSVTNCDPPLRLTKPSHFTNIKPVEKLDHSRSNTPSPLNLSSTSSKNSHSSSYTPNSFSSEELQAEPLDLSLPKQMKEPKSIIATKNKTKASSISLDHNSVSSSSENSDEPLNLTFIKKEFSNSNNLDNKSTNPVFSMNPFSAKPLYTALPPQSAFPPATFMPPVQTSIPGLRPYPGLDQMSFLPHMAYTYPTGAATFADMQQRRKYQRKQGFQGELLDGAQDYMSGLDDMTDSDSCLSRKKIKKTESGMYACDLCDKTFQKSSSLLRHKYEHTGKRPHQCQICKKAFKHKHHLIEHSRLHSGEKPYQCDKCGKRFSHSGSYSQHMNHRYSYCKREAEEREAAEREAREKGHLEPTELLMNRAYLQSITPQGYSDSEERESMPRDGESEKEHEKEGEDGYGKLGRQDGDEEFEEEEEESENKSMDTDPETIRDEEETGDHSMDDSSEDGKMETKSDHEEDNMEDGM

CNc1nc(-c2ccc3c(N)n[nH]c3c2)cc(N2C[C@@H](C(=O)NC3CCCCC3)CC[C@H]2C)n1
inactive: ZEB2 -0.09 | ZER1 -0.245 | ZFAND5 -0.072 | ZFAND6 -0.017 | ZFP91 -0.007 | ZFPL1 -0.031 | ZMAT2 -0.058 | ZMYM1 -0.021 | ZMYM3 -0.004 | ZNF143 -0.118 | ZNF217 -0.183 | ZNF239 -0.055 | ZNF277 0.11 | ZNF579 0.089 | ZNF580 0.128 | ZNF609 -0.004 | ZNF622 -0.019 | ZRANB2 -0.066

Cc1ccc(C(=O)N(CCCN)[C@@H](c2nc3cc(Cl)ccc3c(=O)n2Cc2ccccc2)C(C)C)cc1 [ispinesib]
inactive: ZEB2 0.05 | ZER1 0.153 | ZFAND5 -0.07 | ZFAND6 -0.082 | ZFP91 -0.227 | ZFPL1 0.236 | ZMAT2 0.042 | ZMYM1 -0.122 | ZMYM3 -0.013 | ZNF143 -0.038 | ZNF217 -0.064 | ZNF239 -0.074 | ZNF277 -0.27 | ZNF511 isoform 1 0.296 | ZNF579 0.029 | ZNF609 0.014 | ZNF622 0.062 | ZRANB2 0.005

CNC(=O)c1ccccc1Nc1nc(Nc2ccc(N3CCOCC3)cc2OC)ncc1Cl
inactive: ZEB2 -0.07 | ZER1 -0.164 | ZFAND5 -0.141 | ZFAND6 -0.015 | ZFP91 -0.016 | ZFPL1 0.061 | ZMAT2 -0.018 | ZMYM1 -0.082 | ZMYM3 0 | ZNF143 -0.084 | ZNF217 -0.029 | ZNF239 -0.055 | ZNF277 0.009 | ZNF512 0.151 | ZNF579 -0.019 | ZNF609 -0.057 | ZNF622 0.045 | ZRANB2 0.002

CCn1c(C(=O)N(C2CC2)C2CC2)cc2c3c(ncn3C)c(Nc3cc(C)n(C)n3)nc21
inactive: ZEB2 -0.041 | ZER1 0.045 | ZFAND5 0.063 | ZFAND6 0.046 | ZFP91 -0.028 | ZFPL1 0.042 | ZMAT2 0.022 | ZMYM1 -0.079 | ZMYM3 -0.029 | ZNF143 0.075 | ZNF217 -0.034 | ZNF239 0.004 | ZNF277 -0.188 | ZNF512 0.128 | ZNF579 0.002 | ZNF609 0.007 | ZNF622 0.005 | ZRANB2 0.014

CCN(CCCOc1ccc2c(Nc3cc(CC(=O)Nc4cccc(F)c4)[nH]n3)ncnc2c1)CCOP(=O)(O)O [barasertib]
inactive: ZEB2 0.117 | ZER1 0.034 | ZFAND5 -0.013 | ZFAND6 0.04 | ZFP91 -0.105 | ZFPL1 -0.032 | ZMAT2 -0.047 | ZMYM1 0.022 | ZMYM3 -0.076 | ZNF143 0.01 | ZNF217 0.03 | ZNF239 -0.034 | ZNF277 0.026 | ZNF511 isoform 1 -0.041 | ZNF579 0.037 | ZNF609 0.039 | ZNF622 -0.001 | ZRANB2 -0.01

O=C(Nc1nc2ccccc2n1CCN1CCOCC1)c1cccc([N+](=O)[O-])c1 [IRAK-1-4 Inhibitor I]
inactive: ZEB2 0.02 | ZER1 0.025 | ZFAND5 0.057 | ZFAND6 0.032 | ZFP91 -0.134 | ZFPL1 0.021 | ZMAT2 0.11 | ZMYM1 0.006 | ZMYM3 0.057 | ZNF143 0.108 | ZNF217 0.052 | ZNF239 0.154 | ZNF277 -0.346 | ZNF579 -0.096 | ZNF580 0.051 | ZNF609 -0.031 | ZNF622 0.004 | ZRANB2 -0.008

C=CC(=O)N1CCC[C@@H](n2nc(-c3ccc(Oc4ccccc4)cc3)c3c(N)ncnc32)C1 [ibrutinib]
inactive: ZEB2 0.029 | ZER1 0.001 | ZFAND5 0.03 | ZFAND6 0.006 | ZFP91 0 | ZFPL1 0.087 | ZMAT2 0.025 | ZMYM1 0.066 | ZMYM3 0.03 | ZNF143 0.01 | ZNF217 -0.028 | ZNF239 0.165 | ZNF277 -0.028 | ZNF511 isoform 1 0.047 | ZNF579 -0.024 | ZNF609 -0.024 | ZNF622 -0.003 | ZRANB2 0.013

Cc1cc(SCc2sc(-c3ccc(C(F)(F)F)cc3)nc2C)ccc1OCC(=O)O
inactive: ZEB2 0.089 | ZER1 0.055 | ZFAND5 -0.079 | ZFAND6 -0.038 | ZFP91 0.042 | ZFPL1 0.025 | ZMAT2 -0.048 | ZMYM1 0.032 | ZMYM3 -0.011 | ZNF143 0.028 | ZNF217 0.112 | ZNF239 -0.172 | ZNF277 0.152 | ZNF579 -0.009 | ZNF580 -0.301 | ZNF609 -0.134 | ZNF622 -0.009 | ZRANB2 -0.086

CN(C)CC(=O)Nc1ccc2[nH]c(=O)c3ccccc3c2c1
inactive: ZEB2 -0.124 | ZER1 -0.099 | ZFAND5 -0.119 | ZFAND6 -0.052 | ZFP91 -0.074 | ZFPL1 0 | ZMAT2 -0.018 | ZMYM1 -0.046 | ZMYM3 -0.067 | ZNF143 -0.025 | ZNF217 0.06 | ZNF239 -0.1 | ZNF277 -0.003 | ZNF511 isoform 1 0.068 | ZNF579 -0.026 | ZNF580 0.046 | ZNF609 0.047 | ZNF622 -0.024 | ZRANB2 -0.048

CN(CCOc1ccc(C[C@@H]2SC(=O)NC2=O)cc1)c1ccccn1 (racemic) [rosiglitazone]
inactive: ZEB2 0.078 | ZER1 0.103 | ZFAND5 -0.001 | ZFAND6 -0.015 | ZFP91 -0.101 | ZFPL1 -0.03 | ZMAT2 -0.019 | ZMYM1 0.029 | ZMYM3 0.001 | ZNF143 -0.037 | ZNF217 0.047 | ZNF239 0.17 | ZNF277 0.011 | ZNF511 isoform 1 0.085 | ZNF579 -0.021 | ZNF609 0.027 | ZNF622 0.027 | ZRANB2 -0.055

NC(=O)c1ccc2nc(-c3ccc(Oc4ccc(Cl)cc4)cc3)[nH]c2c1
inactive: ZEB2 0.029 | ZER1 -0.311 | ZFAND5 -0.013 | ZFAND6 0.003 | ZFP91 0.017 | ZFPL1 0.055 | ZMAT2 0.019 | ZMYM1 -0.135 | ZMYM3 -0.02 | ZNF143 0.039 | ZNF217 0.015 | ZNF239 0.248 | ZNF277 -0.104 | ZNF512 -0.014 | ZNF579 0.042 | ZNF609 0.029 | ZNF622 0.007 | ZRANB2 -0.015

CCCS(=O)(=O)Nc1ccc(F)c(C(=O)c2c[nH]c3ncc(Cl)cc23)c1F
inactive: ZEB2 0.123 | ZER1 -0.001 | ZFAND5 -0.058 | ZFAND6 0.002 | ZFP91 -0.041 | ZFPL1 0.006 | ZMAT2 -0.008 | ZMYM1 -0.006 | ZMYM3 0.016 | ZNF143 0.063 | ZNF239 -0.02 | ZNF277 0.028 | ZNF511 isoform 1 0.014 | ZNF579 -0.085 | ZNF580 0.069 | ZNF609 0.036 | ZNF622 0.023 | ZRANB2 -0.02
active: ZNF217 0.688

Cn1cc(-c2ccc3nnc(C(F)(F)c4ccc5ncccc5c4)n3n2)cn1
active: ZMYM3 -0.246
inactive: ZEB2 -0.135 | ZER1 -0.024 | ZFAND5 -0.036 | ZFAND6 -0.009 | ZFP91 -0.073 | ZFPL1 -0.03 | ZMAT2 -0.051 | ZMYM1 0.05 | ZNF143 0.041 | ZNF217 -0.01 | ZNF239 -0.102 | ZNF277 -0.064 | ZNF511 isoform 1 -0.132 | ZNF579 0.002 | ZNF609 -0.286 | ZNF622 0.024 | ZRANB2 0.036

CC[C@@H]1C(=O)N(C)c2cnc(Nc3ccc(C(=O)N[C@H]4CC[C@H](N5CCN(CC6CC6)CC5)CC4)cc3OC)nc2N1C(C)C [volasertib]
inactive: ZEB2 0.001 | ZER1 0.009 | ZFAND5 0.215 | ZFAND6 0.09 | ZFP91 0.016 | ZFPL1 -0.088 | ZMAT2 0.036 | ZMYM1 -0.118 | ZMYM3 -0.077 | ZNF217 -0.007 | ZNF239 0.084 | ZNF277 -0.017 | ZNF511 isoform 1 0.007 | ZNF579 0.098 | ZNF580 0.025 | ZNF609 -0.328 | ZNF622 0.138 | ZRANB2 0.1
active: ZNF143 -0.289

Reference: the supplement of paper PMC10849652
